# Laboratory results reported in ChEMBL document CHEMBL3988442, “University of Dundee, Small-Polar-MMV Screening Library” (2021).
# About 1,200 (3.2%) of roughly 38,000 compounds showed an effect of 50% or more. The median lay at about -58%. The sample holds strong results, similar compounds and a random draw of the others, so the mix is not that of the screen.
# Tested on: Plasmodium falciparum
# Experiment: Calibr Malaria Delayed Death Assay SOP
# Assay type: functional, organism-based
# Parameters: scale not given: in the data most compounds retested in dose-response had high values
# Details: concentration 4.99e-06 (unit not given; other assays of the set use mol/L)
row,SMILES,Percent Effect [%]
1,COCCN1CCN(CC(O)c2ccc(C(F)(F)F)cc2)CC1 (centres undefined),6.899
2,CCc1ncc2c(n1)CN(Cc1nc(-c3cccs3)no1)CC2,-24.12
3,CCOc1ccc(CNC(C)c2cccc(S(=O)(=O)NC)c2)cc1 (centres undefined),46.18
4,CN(C)c1ncccc1CNc1snc(Cl)c1C#N,-8.92
5,Cn1nc(CO)c2c1CCN(c1ncnc3c1CCNC3)C2,-81.19
6,CCC(=O)N1CCC2(COCc3cnc(N4CCOCC4)nc32)C1 (centres undefined),-52.14
7,Cn1ccnc1NC[C@@H]1CCC[C@@H]2CN(Cc3cccnc3)C[C@@H]21.O=C(O)C(F)(F)F,-26.47
8,CCOC(=O)Cc1csc(NC(=O)c2cc(=O)c(OC)c[nH]2)n1,-55.6
9,Cc1nc2oc(C(=O)N3CCOCC3)c(N)c2c2c1CCCC2,-269.1
10,O=C(NCc1ccco1)c1cc(N2CC[C@@H](O)C2)ccn1,-225.7
11,CO[C@@H]1CCN(Cc2ccccn2)[C@@H]2CN(Cc3ccco3)C[C@@H]21.O=C(O)C(F)(F)F.O=C(O)C(F)(F)F.O=C(O)C(F)(F)F,81.61
12,Cc1ccnc(OC[C@]23COC[C@H]2CN(C(=O)C2=CCCCC2)C3)n1,-29.48
13,NCc1ccnc(Oc2ccccc2)c1,-83.78
14,Clc1snnc1CN(Cc1cccs1)C1CC1,-103.1
15,CC(C#N)CSc1ccccc1NCC(=O)NC(C1CC1)C1CC1 (centres undefined),54.59
16,c1ccc(-c2nc(CNC3CCc4ncnn4C3)no2)cc1 (centres undefined),-138.7
17,CCN1C[C@@H]2[C@@H](OC)CCN(S(=O)(=O)c3cccnc3)[C@@H]2C1.O=C(O)C(F)(F)F.O=C(O)C(F)(F)F,-23.75
18,COCCN(CCOC)Cc1c(C)nc2ccccc2c1O,-60.42
19,CCc1nnnn1Cc1csc(N(C)C(C)=O)n1,-54.02
20,COc1cc(CNCC(O)c2ccc(C)cc2)cc2c1OCCO2.Cl (centres undefined),46.91
21,Cn1nc(-c2ccccc2)c(Cl)c1C(=O)O,13.43
22,CN1CCN(C(=O)C2CN(Cc3cc4ccccc4o3)CCN2)CC1 (centres undefined),-105.5

row,SMILES,Percent Effect [%]
1,CC(=O)c1cc2ncc(C(=O)NC3CC3)cc2[nH]1,-111.2
2,COC(=O)N1CCCN(Cn2nc(C)c(Br)c2C)CC1,-78.94
3,Fc1ccc(CN2CCC3(CC2)CN(c2ccccn2)CCO3)cc1.O=C(O)C(F)(F)F.O=C(O)C(F)(F)F,46.67
4,O=C(NC1CCN(c2cccc(C(F)(F)F)n2)CC1)C1CC1,-20.01
5,COc1ccccc1N1CCC(CNCc2cccc(O)c2)C1 (centres undefined),55.7
6,O=C(COCC1CCCO1)N(Cc1cccnc1)c1ccc(F)cc1 (centres undefined),-38.29
7,Cc1ccc(C2(CN(C)Cc3snnc3C)CCNCC2)nc1,-24.27
8,Cn1cnc(S(=O)(=O)NCCCN2CCCCCC2)c1Cl,-99.75
9,Cc1cc2cccc(NC(=O)N3CCC(N(C)C)C3)c2o1 (centres undefined),-83.5
10,CC[C@H]1CN2CC[C@H]1C[C@@H]2CNC(=O)Nc1cccc(C(F)(F)F)c1,-88.31
11,CCO[C@H]1CC[C@H]2[C@H]1OCCN2C(=O)CC1=CCCCC1,-84.2
12,CC(=O)N(C)C(c1cccc(F)c1)c1ccccn1 (centres undefined),-75.26
13,CCC(Nc1nc(C)nc2onc(C)c12)c1cccs1 (centres undefined),19.14
14,c1cc(CN2CCCC2)ccc1CNc1cncc2nnnn12,-34.44
15,NC(=O)C1CCC(NC(=O)COc2ccc(Cl)c(Cl)c2)CC1 (centres undefined),13.16
16,COC(=O)[C@@H]1Cc2[nH]cnc2CN1Cc1cc2ccccc2o1,-36.16
17,COCCCN(C)C1CCCN(Cc2noc(C3CC3)n2)C1 (centres undefined),-38.52
18,CS(=O)(=O)NC1CCN(CCOCc2ccccc2)CC1,2.46
19,CN(C)CCN1CCC(NC2CSCCc3ccccc32)CC1 (centres undefined),75.4
20,Cc1nc(CC2CCCN(Cc3nc(N)c4ccccc4n3)C2)no1 (centres undefined),18.93
21,O=C(CNC(=O)C1(c2ccc(F)cc2F)CCC1)Nc1cccnc1,-130.4
22,Clc1ccc(CN2CCCC(Cn3cncn3)C2)c2ncccc12 (centres undefined),63.13

row,SMILES,Percent Effect [%]
1,COCC1CC2(CCN(CC3CC3)CC2)CN1Cc1ccccn1.O=C(O)C(F)(F)F.O=C(O)C(F)(F)F (centres undefined),39.61
2,CO[C@H]1CN(CC2CCOCC2)[C@@H]2CCCO[C@H]12.O=C(O)C(F)(F)F,-55.37
3,CCOc1ccccc1N(C)Cc1nccn1C,20.26
4,O=C(O)C(F)(F)F.O=C(O)C(F)(F)F.c1ccc(CCN2CCn3cc(Cn4cccn4)nc3C2)cc1,7.27
5,Cc1nc(NC(=O)NCCCN2CCC(C(N)=O)CC2)sc1C,-93.87
6,COCCc1noc(C2CCCN(c3nc(N)nc4c3CCCC4)C2)n1 (centres undefined),-100.3
7,CN(C)CCN1CCN(Cc2cccc(C#N)c2)Cc2cccnc21.O=C(O)C(F)(F)F.O=C(O)C(F)(F)F.O=C(O)C(F)(F)F,65.04
8,O=C(c1c[nH]nn1)N1CCCC1C1CCCCC1 (centres undefined),48.49
9,NC(=O)c1cc(NC(=O)NCCc2cc(F)cc(F)c2)ccc1F,-73.47
10,OC1CCN(Cc2ccc(CNc3ccc(Cl)cn3)cc2)CC1,-61.51
11,Cc1ccc2c(n1)N(CCn1cccn1)CCN(CC1CC1)C2.O=C(O)C(F)(F)F.O=C(O)C(F)(F)F,77.61
12,COc1cccc([C@@H]2CCN(Cc3ccc4ccccc4n3)C[C@H]2O)c1,-19.61
13,Cc1ccc(CN2CCCn3c(nc(Cn4ccnc4)cc3=O)C2)s1,-9.733
14,CCn1ncc2c1C(COC)N(C(=O)c1ccsc1)CC2.O=C(O)C(F)(F)F (centres undefined),-121.1
15,CCN1CCCC(CNC(=O)CCc2ccc(OC)c(F)c2)C1 (centres undefined),-76.38
16,CCC(NCc1ccccc1C)c1ccccc1OCC(=O)NC (centres undefined),78.75
17,Cc1ccnc(N2CCC(NCCOc3ccccc3)CC2)n1,9.901
18,Cc1ccc(C(=O)N2CC(Oc3ccccc3C)C2)s1,-70.19
19,Cc1cc(NCC2CC(=O)Nc3ccccc32)nc(C)n1 (centres undefined),-157
20,Fc1ccc(OCCCNC2=NCCN2)cc1.I,3.475
